The record followed here is PubChem BioAssay (NCATS).

The structures appear in SMILES notation. The source made the active and inactive calls. The rule behind the calls is not given here.
Potency is the fitted concentration of half-maximal effect.

In the assay the test system is HIV-1 nucleocapsid protein NCp7 (binding to TG oligonucleotide). The assay is described as follows: HIV Nucleocapsid (AID 346).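 Note: potency is for inhibitors that block NC binding and lower polarization.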 The conditions noted are these: HIV-1 NC / fluorescein-TGTGTGTG probe, fluorescence polarization. In outline:
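Inhibition of nucleocapsid binding to single-stranded 5'-TGTGTGTG probe (10 nM) was measured by fluorescence polarization after 1 hr at room temperature with 100 nM protein under high-salt, zinc-containing, reducing conditions.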
A general note: Polarisation of emitted light reports the rotation of a fluorescent probe.
For the molecule `c1cn(-c2ncnc3ccc(-c4ccoc4)cc23)cn1`, the Potency is > 20 µM (inactive).

On to `O=C(c1ccco1)N1CCC2(CC1)CN(c1ccccc1)C2`, for which the Potency is > 20 µM (inactive).

`CCNc1ncc2nc(C)c(=O)n(Cc3ccc(F)cc3)c2n1`: the Potency is > 20 µM (inactive).

Turning to `COc1ccccc1CNc1ncncc1-c1ccccc1C(F)(F)F`, the Potency is > 20 µM (inactive).

On to `CN(C)C(=O)c1ccc(-c2nccc(NCc3ccccc3)n2)cc1`, for which the Potency was > 20 µM (inactive).

Consider `N#Cc1cccc(NC(=O)N2CC[C@@]3(CCCNC3)C2)c1`, for which the Potency was > 20 µM (inactive).

For `CC(C)NC(=O)N1CC[C@@]2(CCCN(C(=O)c3cccc(F)c3)C2)C1`, the Potency is > 20 µM (inactive).

For the molecule `O=C(Nc1ccccc1)N1CC[C@@]2(CCCN(C(=O)c3ccco3)C2)C1`, the Potency is > 20 µM (inactive).

Regarding `Cc1cccc(CNc2ncnc3ccc(-c4ccc(C(=O)N(C)C)cc4)cc23)c1`, the Potency is > 20 µM (inactive).

Consider `CS(=O)(=O)Nc1cccc(-c2cncnc2-n2ccnc2)c1`, for which the Potency was > 20 µM (inactive).

Consider `COc1ccc(NC(=O)N2CC3(CCN(C(=O)c4cccn4C)CC3)C2)cc1`, for which the Potency was > 20 µM (inactive).

Regarding `Cn1cccc1C(=O)N1CCC2(CC1)CN(C(=O)Nc1ccccc1)C2`, the Potency was > 20 µM (inactive).

As to `CS(=O)(=O)Nc1cccc(-c2cncnc2NCc2cccnc2)c1`, the Potency is > 20 µM (inactive).

For `Cc1noc(C)c1C(=O)N1CCC2(CCCN(C(=O)Nc3ccccc3)C2)CC1`, the Potency was > 20 µM (inactive).

Take `CS(=O)(=O)Nc1cccc(-c2cc(Nc3ccccc3)ncn2)c1`: the Potency is > 20 µM (inactive).

Consider `O=C(c1ccco1)N1CCC2(CCCN(Cc3ccncc3)C2)CC1`, for which the Potency was > 20 µM (inactive).

For `COc1cccc(Nc2ncc3nc(-c4cc(F)cc(F)c4)c(=O)n(CCC#N)c3n2)c1`, the Potency is > 20 µM (inactive).

Consider `O=C(O)C1CCN(c2ncnc3ccc(-c4ccccc4C(F)(F)F)cc23)CC1`, for which the Potency is > 20 µM (inactive).

`Cc1cccc(CNc2nc(-c3cccnc3)nc3ccccc23)c1`: the Potency was > 20 µM (inactive).

For `COc1ccc(Oc2ncc3nc(-c4cccc(C#N)c4)c(=O)n(C)c3n2)cc1`, the Potency is > 20 µM (inactive).

On to `c1cncc(CNc2ncncc2-c2ccoc2)c1`, for which the Potency was > 20 µM (inactive).

In the case of `COCCn1c(=O)c(-c2ccccc2)nc2cnc(N(C)C)nc21`, the Potency was > 20 µM (inactive).

Consider `CN(C)c1ccc(-c2ccc3ncnc(N(C)Cc4ccco4)c3c2)cc1`, for which the Potency was > 20 µM (inactive).

On to `N#Cc1ccc(CN2CC[C@@]3(CCCN(C(=O)c4ccco4)C3)C2)cc1`, for which the Potency is > 20 µM (inactive).

Turning to `COCC(=O)N1CCC[C@@]2(CCN(Cc3ccccc3OC)C2)C1`, the Potency is > 20 µM (inactive).

Regarding `COc1cccc(Cn2c(=O)cnc3cnc(Nc4cccc(OC)c4)nc32)c1`, the Potency is > 20 µM (inactive).

As to `COc1cccc(-c2cncnc2NCc2ccccc2)c1`, the Potency is > 20 µM (inactive).

As for `COc1ccc(-c2nc3cnc(Nc4ccccc4)nc3n(C[C@H]3CCCO3)c2=O)cc1`, the Potency was > 20 µM (inactive).

With `Cn1cccc1C(=O)N1CCC2(CC1)CN(C(=O)Nc1cccc(C#N)c1)C2`, the Potency is > 20 µM (inactive).

Regarding `Cc1noc(C)c1C(=O)N1CCC[C@@]2(CCN(Cc3ccccc3)C2)C1`, the Potency is > 20 µM (inactive).

`O=C(Nc1cccc(F)c1)N1CCC2(CC1)CCN(C(=O)c1cc(C(F)(F)F)cc(C(F)(F)F)c1)CC2`: the Potency was > 20 µM (inactive).

For the molecule `CN(Cc1ccco1)c1cc(-c2ccccc2Cl)ncn1`, the Potency is > 20 µM (inactive).

Turning to `O=C(c1ccncc1)N1CCC2(CCN(Cc3nccs3)CC2)CC1`, the Potency was > 20 µM (inactive).

`Cn1c(=O)c(-c2cc(F)cc(F)c2)nc2cnc(Oc3ccccc3)nc21`: the Potency was > 20 µM (inactive).

`O=C(c1ccco1)N1CCC[C@@]2(CCN(Cc3nccs3)C2)C1`: the Potency is > 20 µM (inactive).

On to `COc1ccccc1-c1nccc(NCc2cnc(C)cn2)n1`, for which the Potency is > 20 µM (inactive).

For the molecule `CS(=O)(=O)N1CCC2(CCCN(C(=O)Nc3ccccc3)C2)CC1`, the Potency was > 20 µM (inactive).

In the case of `CS(=O)(=O)Nc1cccc(-c2nc(NCc3cccnc3)c3ccccc3n2)c1`, the Potency was > 20 µM (inactive).

Consider `Cc1ccccc1-c1cncnc1Nc1ccccc1`, for which the Potency is > 20 µM (inactive).

Turning to `O=c1cnc2cnc(N3CCOCC3)nc2n1Cc1cccs1`, the Potency was > 20 µM (inactive).
